From PubChem BioAssay AID588726 (The Scripps Research Institute Molecular Screening Center, 2011) come the findings set out here.

Hit rate of the full screen: of about 360,000 compounds, about 8,200 (2.3%) were called active. The sample as a whole holds a higher share of actives than the screen did. Values without a mark were called inactive. Rule as the data show it: active = inhibition above about 27%; inactive = the rest.

The target in the assay is Fructose-bisphosphate aldolase (Mycobacterium tuberculosis (strain ATCC 25618 / H37Rv)) (UniProt P9WQA3). The assay can be described thus: Mtb FBA enzyme inhibitors, primary screen, biochemical, fluorescence, strain H37Rv (AID 588726).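 Also: 0% = vehicle and 100% = reference inhibitor.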 As to conditions: purified M. tuberculosis FBA, fluorescence read-out, at 1 µM, active compounds read high.
Chain of Fructose-bisphosphate aldolase (Mycobacterium tuberculosis (strain ATCC 25618 / H37Rv)) (P9WQA3 whole entry, looked up): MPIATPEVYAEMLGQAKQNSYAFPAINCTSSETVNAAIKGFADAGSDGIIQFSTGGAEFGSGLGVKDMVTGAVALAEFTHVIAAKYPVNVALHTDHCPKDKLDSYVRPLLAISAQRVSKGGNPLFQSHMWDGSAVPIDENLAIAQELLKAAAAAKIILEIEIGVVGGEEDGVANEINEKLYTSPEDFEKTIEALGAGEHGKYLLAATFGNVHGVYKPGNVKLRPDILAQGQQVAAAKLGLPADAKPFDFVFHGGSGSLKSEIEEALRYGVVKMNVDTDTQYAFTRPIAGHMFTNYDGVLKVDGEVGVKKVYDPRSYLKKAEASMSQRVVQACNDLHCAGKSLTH
Consider `COc1cc(N2C(=O)CC3(CCCC3)CC2=O)cc(OC)c1OC`, for which the inhibition (commonly the drop in the measured response relative to a control, in per cent) was 0.26%. Regarding `COc1ccc(-c2cc(C(=O)N(C)Cc3ccccc3)c3ccccc3n2)cc1`, the inhibition was 69.9% (active). For `COC(=O)c1sc(N)c(C(=O)OC)c1COC(=O)CNS(=O)(=O)c1ccc(C)cc1` the value was 1.77%; for `Cc1ccccc1N1CC(c2nc3ccccc3[nH]2)CC1=O` (stereo unspecified), 0.05%. With `COc1ccc(CCNC(=O)CCC(=O)NC2CCCCC2)cc1OC`, the inhibition was 0.12%. The value for `COCCCNC(=S)NCCNc1nc2cc(C)c(C)cc2cc1C#N` was 27.3% (active); that for `CCOC(=O)Cc1csc(SCc2cc(=O)oc3cc(O)ccc23)n1` was 2.87%; that for `Cc1cc(OC(C)C(=O)NC2CC(C)(C)NC(C)(C)C2)c2c(C)cc(=O)oc2c1` (stereo unspecified) was 154% (active). Take `Cc1ccc2nc(/C(C#N)=C\c3ccc(OC(=O)c4cccs4)cc3)[nH]c2c1`: the inhibition was 36.1% (active). Consider `NC(=S)NN=Cc1ccc(OC(=O)COc2cc(Cl)c(Cl)cc2Cl)cn1`, for which the inhibition was 4.26%.

`CCOC(=O)/C=C/C(=O)OCC(=O)NC(c1ccccc1)c1ccccc1`: the inhibition is 1.96%. On to `CC(C)(C)c1ccc(C(=O)NCC(=O)OCN2C(=O)c3ccccc3C2=O)cc1`, for which the inhibition was -0.24%. As to `CCCCc1nc(NCCN)c(C#N)c2c1CSC(C)(C)C2`, the inhibition is 5.12%. `CC(C)CCNc1nc(N2CCCC2)c2c(c1C#N)CCN(C)C2`: the inhibition was 4.23%. Regarding `COCCC(=O)Nc1ccc2c(c1)CN(C(=O)CCOC)CC2`, the inhibition is 2.39%. Take `CCCCn1c(-c2cccc(C)c2)nc2cc3[nH]c(=O)c(C(C)C)nc3cc21`: the inhibition is 87.6% (active). The value for `CC1(C)CN(c2ccc(-c3ccnc4ncnn34)cc2)C1=O` was 809% [above what the read-out allows, likely interference] (active); that for `CC1CCCCC1NC(=O)CO/N=C/c1ccc(OC(F)F)cc1` (stereo unspecified) was -0.83%; that for `COc1ccc2c(c1)cc1n2CCN=C1NN` was 41.9% (active).

As for `Cc1cc(Cl)c2oc(C(=O)N(C)C(C)c3ccccn3)c(C)c2c1` (stereo unspecified), the inhibition was 5.49%.

As for `CCC(C)(C)NC(=O)C(c1ccccn1)N(C(=O)c1csnn1)c1ccccc1` (stereo unspecified), the inhibition is -0.46%.

As to `COc1cccc(CCNC(=O)COc2cccc3c2OC(C)(C)C3)c1`, the inhibition was -1.69%. The value for `COc1cc(OC)c(S(=O)(=O)Nc2ccccc2C(=O)O)cc1S(=O)(=O)Nc1ccccc1C(=O)O` was 30.9% (active); that for `O=C(NC1CCCC1)C(c1ccco1)N(C(=O)c1ccco1)c1ccc(F)cc1` (stereo unspecified) was -0.27%. Regarding `O=S(=O)(c1ccccc1)N1CN(Cc2ccc(F)cc2)c2nc3ccccc3nc21`, the inhibition is 1.18%.

Regarding `O=c1[nH]oc(O)c1-c1ncc(C(F)(F)F)cc1Cl`, the inhibition was 0.86%. Consider `CC(=O)N1CCN(S(=O)(=O)c2ccc(C)c([N+](=O)[O-])c2)C1C(C)C` (stereo unspecified), for which the inhibition is -1.36%.

`COc1cc2c(cc1OC)C(Nc1ccc(S(N)(=O)=O)cc1)=NC(C)(C)C2`: the inhibition is 0.94%.

Take `CCOC(=O)COc1cc(OCC(=O)OCC)c2c(=O)cc(-c3ccccc3)oc2c1`: the inhibition is 39.2% (active). With `CCN(C(=O)Nc1cccc2ccccc12)c1ccccc1`, the inhibition is 75.4% (active). As for `CC1(C(=O)Nc2cccc3c2CCCC3)CCN1C(=O)CCc1ccc(Cl)cc1Cl` (stereo unspecified), the inhibition is 0%. Regarding `CC12CCC(C(=O)N3CCN(c4ncccn4)CC3)(c3nc4ccccc4nc31)C2(C)C` (stereo unspecified), the inhibition is 30% (active). The value for `CC1CCCC(NC(=O)COC(=O)[C@@H]2CC(O)CN2S(=O)(=O)c2ccc3c(c2)OCCO3)C1C` (stereo partly specified) was 0.53%; that for `COc1ccccc1CNC(=O)C1CCN(C(=O)[C@@H]2Cc3ccccc3CN2)CC1` was -1.63%; that for `Cc1cc(C)cc(NC(=O)Cn2cnc3c(nnn3Cc3ccc(F)cc3)c2=O)c1` was 1.33%. With `Cc1ccc(C)c(C(O)c2ncc(-c3cccc4ccccc34)[nH]2)c1` (stereo unspecified), the inhibition is 23.2%. For the compound `Cc1ccc(NC(=O)CN(C)C(=O)c2ccc(Br)o2)cc1`, the inhibition is 0.61%.

`COCCNS(=O)(=O)c1cc(Br)ccc1OC`: the inhibition was 0.54%. In the case of `C=CC(=O)Nc1ccc(Nc2ccnc(Nc3ccc(N4CCN(C)CC4)cc3)n2)cc1`, the inhibition was 3.07%. On to `CC(=O)c1cc2c(cc1NC(=O)CN1CCCCCC1)OCO2`, for which the inhibition is 0.04%. For `COc1ccc(N2CCN(C(=S)Nc3ccc(S(N)(=O)=O)cc3)CC2)cc1`, the inhibition was -1.46%. As for `N#CCSc1nn(-c2ccc(F)cc2)c(=S)s1`, the inhibition was 2.99%. With `O=C(Nc1c(Cl)cccc1Cl)C1CCC1`, the inhibition was 5.25%. Take `Cc1cccc(NC(=O)c2ccc(S(=O)(=O)N(C)CC3CCCO3)cc2)c1C` (stereo unspecified): the inhibition is -3.44%. Regarding `COc1ccc(CC(NC(C)=O)C(=O)N2CCN(C(=O)Nc3cccc(Cl)c3)CC2)cc1OC` (stereo unspecified), the inhibition was 1.24%.

For `O=C(CN1CCOc2ccccc21)N1CCC(Cc2ccccc2)CC1`, the inhibition is 6.13%. For `O=C(CNC(=O)[C@@H]1Cc2ccccc2CN1)NC1CCCCC1`, the inhibition is 0.53%. The value for `Cc1nn(Cc2ccccc2)c(C)c1CNC(=O)c1ccc(F)c(S(=O)(=O)N2CCOCC2)c1` was 0.09%; that for `CCOC(=O)c1c(-c2ccccc2)oc2cc(Br)c(O)c(C=O)c12` was -2.33%. The value for `CCN1CC=C2C(C#N)=C(N)C(C#N)(C#N)[C@H](c3ccoc3)[C@H]2C1` was 28% (active); that for `CC(C)c1ccc(S(=O)(=O)N2CCN(C(=O)c3ccc(N4CCCC4)c([N+](=O)[O-])c3)CC2)cc1` was -2.26%; that for `CCCSc1nc(NCc2ccco2)c2c3c(sc2n1)COC(C)(CC)C3` (stereo unspecified) was 2.94%. For `COc1cc(N)c(Cl)cc1C(=O)OCC(=O)c1ccc2c(c1)NC(=O)CO2` the value was -2.6%; for `CCOc1ccc(OCC)c(NC(=O)C(NS(=O)(=O)c2ccc3c(c2)oc(=O)n3C)C(C)C)c1` (stereo unspecified), 0.18%; for `CCN(CC)c1ccc2cc(C(=O)O)c(=O)oc2c1`, 36.2% (active). As for `C/C(=C\c1ccco1)CN1CCC(N2CCC(C(=O)N3CCOCC3)CC2)CC1`, the inhibition is -2.26%.

For `Cc1cc(C(=O)OCC(=O)c2c(N)n(C)c(=O)n(C)c2=O)c(C)o1`, the inhibition was 0.07%. For the compound `CCOc1cc(-c2noc(CCC(=O)N3CCOCC3)n2)ccc1OC`, the inhibition was 1.37%.

Take `COc1ccc(CCNC(=O)/C(C#N)=C2\N=C(NC(=O)c3cccs3)c3ccccc32)cc1`: the inhibition was -0.53%. `Cc1c(OC(C)C(=O)N[C@@H](Cc2ccccc2)C(=O)O)ccc2c3c(c(=O)oc12)CCCC3` (stereo partly specified): the inhibition is 57.5% (active).

Take `COCc1c(C(=O)OCc2c(C)noc2C)oc2ccccc12`: the inhibition was 5.69%. For `CCOc1ccc(S(=O)(=O)NCCSc2ccccc2)cc1` the value was 1.75%; for `O=C(CCS(=O)(=O)c1ccccc1Cl)Nc1ccc(S(=O)(=O)Nc2ncccn2)cc1`, -1.51%.

Regarding `O=C(Nc1ccc(Cl)cc1)C1Cc2c(-c3ccc4c(c3)OCO4)ccnc2O1` (stereo unspecified), the inhibition was 26.8%. `O=C(C1CCCO1)N1CCC(c2nc3ccccc3[nH]2)CC1` (stereo unspecified): the inhibition was -0.87%. Take `Cc1nc(-c2ccccc2)cn2c1nc1ccccc12`: the inhibition is 119% (active). As to `CCCCOc1ccc(-c2nnc(-c3ccco3)o2)cc1`, the inhibition is 46.1% (active). Turning to `COc1ccccc1NC(=O)COC(=O)CNC(=O)C1CCCCC1`, the inhibition was 2.67%. For the compound `COc1cc(C2OC(c3cc(OC)c(OC)c(OC)c3)C(C)C2C)cc(OC)c1OC` (stereo unspecified), the inhibition is -1.3%. For the compound `N#Cc1ccc(C(c2ccc(C#N)cc2)n2cncn2)cc1`, the inhibition was 2.3%. For `OC[C@@H]1CN(Cc2cccs2)C[C@H](n2cnc3c(NC4CCCC4)ncnc32)O1`, the inhibition was -0.13%. As to `COCCCn1c(SCC(=O)NC2CCCC2)nnc1-c1ccccc1`, the inhibition was -5.58%. For the compound `COc1ccc(C(C)C)cc1S(=O)(=O)Nc1ncn[nH]1`, the inhibition was -1.62%. Consider `CC(=O)N(CN1C(=O)C2C3C=CC(C3)C2C1=O)c1cccc(Cl)c1` (stereo unspecified), for which the inhibition is -0.27%. Take `CCOc1ccc2nc(NCCNC(=O)C(C)(C)C)c(C)cc2c1`: the inhibition was 26.1%. For `COC(=O)c1cnn2c(C(F)(F)F)cc(-c3ccco3)nc12` the value was 14%; for `CC(C)c1ccc(N(C(=O)c2ccco2)C(C(=O)NC2CCCC2)c2cccnc2)cc1` (stereo unspecified), -3.97%. Turning to `Cc1cc(NC(=O)CN2C(=O)NC(CCc3ccccc3)C2=O)no1` (stereo unspecified), the inhibition is 0.86%. For `CCOC(=O)c1oc2c(CN3CCN(C)CC3)c(O)ccc2c(=O)c1-c1ccc(Br)cc1` the value was -0.95%; for `CN1C(=O)C2(OCCCO2)c2cc(Cl)ccc21`, 1.91%. As to `Cc1nc2nc(C)c(NS(=O)(=O)c3ccc(C(C)(C)C)cc3)c(=O)n2[nH]1`, the inhibition is 1.79%.

As for `CS(=O)(=O)N(CC(O)Cn1c2ccccc2c2ccccc21)c1cccc2ccccc12` (stereo unspecified), the inhibition is -2.35%. For `N#Cc1cnn2cc(CCN3CCOCC3)c(-c3ccc(F)cc3)nc12` the value was 15.8%; for `Cc1nn2c(=O)cc(COC(=O)c3ccc(NC(=O)C(C)(C)C)cc3)nc2s1`, -0.5%; for `COc1ccc(C(=O)/C=C/Nc2ccccn2)cc1`, 4.41%.

As to `Cc1[nH]nc(-c2ccc(OCc3cnn(-c4ccccc4)c3)cc2O)c1Oc1ccc(Cl)cc1`, the inhibition is 3.96%.

In the case of `Cc1ccc(NC2(C#N)C(=O)Nc3ccccc32)cc1` (stereo unspecified), the inhibition is -3.14%. The value for `COC(=O)COc1cc(C)cc2oc(=O)c3c(c12)CCCC3` was 28.4% (active); that for `CC(=O)C1=C(C)NC(C)=C(C(C)=O)C1c1cn(-c2ccccc2)nc1-c1cccs1` was 0.45%.

Consider `CC(C)(C)NC(=O)c1cc(NC(=O)c2ccco2)cc(NC(=O)c2ccco2)c1`, for which the inhibition is 1.27%. In the case of `COC(=O)N1CN(C(=O)OC)CN(C(=O)OC)C1`, the inhibition was 0.37%.
